From PubChem BioAssay
A selection: hits, their analogues and other compounds. The true share with any hit is near 10%.
HP1b binding inh: inhibitors of HP1-beta chromodomain binding to methylated histone tails | P83916 | AlphaScreen HP1-beta / biotin-H3K9me3 peptide binding | Potency, µM (top dose mostly 114 µM), inactives show top-dose activity change, negative = inhibition, most hits filed as inhibitors | 0.56% of 390,000 active; also: potency is read from the fitted curve at half-maximal effect; nearly all actives have a fitted effect of over 70% in size
Target sequence (P83916 whole entry, looked up): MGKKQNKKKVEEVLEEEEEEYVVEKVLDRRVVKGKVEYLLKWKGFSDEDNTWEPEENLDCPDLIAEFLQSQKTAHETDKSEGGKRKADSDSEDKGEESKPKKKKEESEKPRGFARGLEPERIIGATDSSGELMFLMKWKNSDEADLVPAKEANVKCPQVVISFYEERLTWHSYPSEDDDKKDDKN
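HP1-beta protein (50 nM final) preincubated 30 min at room temperature with biotinylated H3(1-18)K9me3 peptide (50 nM) in PBS pH 7.4, 0.01% Tween-20, then compound added for 30 min. AlphaScreen streptavidin donor/nickel chelate acceptor beads (10 ug/mL final), 30 min dark, luminescence read.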
CtBP-E1A blk: CtBP/E1A binding inhibition | AlphaScreen GST-E1A/His-CtBP binding, 1536-well; stronger effect = lower value | activity change, % (no concentration beside the values) | 0.49% of 340,000 active; in the data active = activity change below about -65%; inconclusive = mostly about -30% to -63%; also: % is scaled to controls: 0 for no effect and ±100 for the full control effect
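GST-E1A and His-tagged CtBP (125 nM each as 5X stock) were preincubated with pin-transferred compound for 2 h at 37 °C in the dark, then glutathione donor and nickel acceptor beads were added for 1 h before AlphaScreen reading.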
Six1-Eya2 inh: Six1/Eya2 interaction inhibition. Q15475+O00167. AlphaScreen GST-Six1/His-Eya2 binding, biochemical; stronger effect = lower value. activity change, % (concentration not given with the values). 0.56% of 360,000 active. AID 651725; in the data active = activity change below about -65%; inconclusive = mostly about -30% to -63%; also: % is scaled to controls: 0 for no effect and ±100 for the full control effect
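Six1/Eya2 binding was read as AlphaScreen signal after compounds were pinned into GST-Six1 plus His-tagged Eya2 (5X stock 250/500 nM) in pH 8.0 Tris/NaCl/TCEP buffer, beads added, then incubated 1 h, 37 C, dark.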
JMJD2A Tudor inh: inhibitors of human JMJD2A Tudor domain; AID 504339; O75164; 4.4% of 390,000 active; Potency, µM (titrated, usually from 114 µM), for the others: top-dose activity change, negative = inhibition, usual class: inhibitors; AlphaScreen JMJD2A-Tudor / H3K4me3 peptide binding; also: potency is read from the fitted curve at half-maximal effect; % is scaled to controls: 0 for no effect and ±100 for the full control effect; nearly all actives have a fitted effect of over 50% in size
G9a block: inhibitors of human histone lysine methyltransferase G9a; 8.8% of 350,000 active; AID 504332; G9a H3K9 monomethylation, AlphaScreen, 2 h; Q96KQ7; Potency, µM (highest dose often 102 µM), for inactives: top-dose activity, negative = inhibition, actives largely listed as inhibitors; also: potency is read from the fitted curve at half-maximal effect; % is scaled to controls: 0 for no effect and ±100 for the full control effect; nearly all actives have a fitted effect of over 75% in size
Target sequence (Q96KQ7 913-1193 limits assumed): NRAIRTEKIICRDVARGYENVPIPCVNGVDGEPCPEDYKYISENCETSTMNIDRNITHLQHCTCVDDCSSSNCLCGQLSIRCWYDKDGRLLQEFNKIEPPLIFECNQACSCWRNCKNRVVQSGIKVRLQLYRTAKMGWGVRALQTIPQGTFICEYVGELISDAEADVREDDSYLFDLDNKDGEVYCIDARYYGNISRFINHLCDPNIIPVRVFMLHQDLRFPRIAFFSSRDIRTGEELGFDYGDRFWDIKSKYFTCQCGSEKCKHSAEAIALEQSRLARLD
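G9a (20 nM) was preincubated 15 min with compound, then reacted 2 h at room temperature with 500 nM biotin-H3K9 peptide and 20 µM SAM. Monomethyl-H3K9 detected by AlphaScreen using anti-H3K9me1 antibody.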
BAZ2B block: inhibitors of human BAZ2B bromodomain. Potency, µM (titrated, usually from 114 µM), inactives show at the top dose activity change, negative = inhibition, most hits filed as inhibitors. Q9UIF8. AlphaScreen BAZ2B-H3K14Ac peptide displacement. 4.4% of 360,000 active; also: potency is read from the fitted curve at half-maximal effect; % is scaled to controls: 0 for no effect and ±100 for the full control effect; nearly all actives have a fitted effect of over 60% in size
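AlphaScreen displacement: compounds (up to 110uM) incubated 30 min at room temperature with a preformed 50 nM BAZ2B/50 nM biotinylated H3K14Ac peptide complex in PBS pH 7.4 with Tween-20. Donor and acceptor beads at 10 ug/mL final added, 20 min light-protected before reading.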
Starred values were filed as active, the others as inactive; ? = inconclusive; · = not tested or not shown; [ ] = remark or other dose. Unless noted, calls follow the shape of the dose curve; as a rule, active = well fitted inhibition curve with a large enough effect; inconclusive = small, poorly fitted or top-dose-only effect; inactive = no such curve, though single readings can be large or run the other way.

SMILES | HP1b binding inh | CtBP-E1A blk | Six1-Eya2 inh | JMJD2A Tudor inh | G9a block | BAZ2B block
N#Cc1ccc(COn2nnc3ccccc32)cc1 | 43.8% | 0.0 | -0.5 | -10.1% | 89.1µM* | 3.7%
COc1cc(-c2noc(C)c2C#CC2(O)CCCCC2)cc(OC)c1OC | 50.7% | 1.1 | -1.1 | -2.8% | · | 1.0%
CCN(CC)CCNc1ccc(CO)c2sc3ccccc3c(=O)c12 | -8.7% | ? | -7.0 | ? | ? | ?
CCn1c(SCC(=O)c2c(N)n(C3CC3)c(=O)[nH]c2=O)nnc1-c1ccccc1OC | 27.3% | -4.9 | 1.0 | -18.4% | 2µM* | 4.5%
CCN(CC)S(=O)(=O)c1ccc(NCCc2ccccn2)nc1 | 9.1% | 0.1 | 9.1 | -15.4% | 20.4% | -19.4%
O=C1CCN(C(=O)CSc2ccc(Cl)cc2)N1 | 18.2% | 6.2 | -1.1 | ? | 14.1µM* | 50.1µM*
CCOc1ccc(-c2nc(-c3ccccc3)c(-c3ccccc3)[nH]2)cc1OCC | 40.8% | · | · | -14.6% | 13.7%[59 µM] | -12.4%
COc1ccccc1-c1sc2ccccc2c1-c1ccc(OCCN2CCCCC2)cc1 | ? | ? | -26.6 | 35.5µM* | · | ·
Cc1ccccc1-c1nc(CS(=O)(=O)CC(=O)NCC(C)c2ccccc2)c(C)o1 (configuration not stated) | 2.8% | · | · | -29.0% | -11.8%[59 µM] | ?
Cc1[nH]n(-c2ccccc2)c(=O)c1/C=N/n1c(C)nc2ccccc2c1=O | 33.3% | -14.7 | -7.1 | -11.5%[57.1 µM] | 3.16µM* | 1.0%
Cc1ccc(Cl)c(OCCCCN2CCC(C)CC2)c1 | 32.7% | 7.2 | 4.0 | -0.4% | · | ·
S=c1[nH]cnc2sc(-c3ccccc3)cc12 | 16.4% | -1.5 | -27.1 | -21.4% | 35.5µM* | -3.9%
CN(C)CCNc1ccc2nnn3c4ccc(O)cc4c(=O)c1c23 | 29.8% | 0.1 | -76.6* | -25.0% | · | ·
Cc1ccc(N2C(=O)C3Sc4[nH]c(=O)sc4C(c4ccccc4)C3C2=O)cc1 (configuration not stated) | 6.0% | 2.1 | -2.6 | -34.1% | 51.3%[0.501 µM] | 50.1µM*
CC(=O)c1ccc(NC(=O)C2CCN(S(=O)(=O)c3ccc4c(c3)CCCN4C(=O)C3CCC3)CC2)cc1 | 20.6%[57 µM] | · | · | 1.6% | 18.1%[59 µM] | -0.2%
COc1ccc(NC(=O)Cn2c(=O)n(Cc3ccco3)c(=O)c3sc4ccccc4c32)cc1Cl | 13.7% | · | · | -18.5% | -4.4%[59 µM] | -8.7%
CN(c1ccc(C(=O)N2CCN(Cc3ccccc3)CC2)cc1)S(=O)(=O)c1ccccc1 | -13.8% | -0.4 | -11.7 | -22.9% | -6.2% | -11.2%
COc1ccccc1CNC(=O)COC(=O)c1cc(C)nc2ccccc12 | 20.4% | 0.9 | -0.5 | -6.2% | · | ·
Cc1ccc(NC(=O)C(=O)NCC(c2ccc3c(c2)OCO3)N2CCOCC2)cc1C (configuration not stated) | 29.9%[57 µM] | · | · | 8.1% | 13.6%[59 µM] | 3.2%
S=C(c1cn(CCOc2cccc3ccccc23)c2ccccc12)N1CCCC1 | 2.0% | -16.9 | -14.9 | ? | ? | -9.4%
COc1ccc(C(=O)Oc2c(OC)cc(C(=S)N3CCOCC3)cc2OC)cc1 | 15.0% | 1.1 | -7.4 | -18.3% | 44.7µM* | -29.6%
O=C1[C@@H]2[C@@H](CN3CN(c4ccccc4)N=C(c4ccccc4)[C@@]23c2ccccc2)C(=O)N1c1ccccc1 | ? | 18.8 | -10.3 | 89.1µM* | · | ·
O=C(CN1C(=O)c2ccccc2C1=O)OCC(=O)c1ccc(F)cc1 | 9.7% | 2.3 | 4.7 | -20.7% | 50.1µM* | 5.2%
COC(=O)/C=C/c1ccccc1CN1[C@@H](CC(=O)OC)c2ccccc2S1(=O)=O | 38.7% | -83.4* | -23.7 | -13.6% | -2.5%[0.501 µM] | -2.9%
CNc1ncnc2sc(-c3ccccc3)cc12 | 32.0% | 17.7 | 0.0 | -5.3% | -2.7% | 10.9%
Cc1cccc(OCCCCn2c(C3CC(=O)N(c4ccccc4Cl)C3)nc3ccccc32)c1 (configuration not stated) | 2.7% | · | · | -34.9% | 12.6µM* | 50.1µM*
COc1cccc(CNC(=O)CSC2=Nc3ccccc3C3=NC(C(C)C)C(=O)N23)c1 (configuration not stated) | -2.1% | · | · | -23.5% | -3.3%[59 µM] | -1.8%
CN(C(=O)c1nc(-c2cccc(F)c2)n2c1CCCCC2)c1ccccc1F | 52.5% | · | · | -27.1% | 8.7%[59 µM] | 1.0%
COC(=O)c1ccc([C@@H]2Nc3c(cccc3C(F)(F)F)[C@@H]3C=CC[C@@H]32)cc1 | 122.6% | · | · | 25.6% | 46.5%[59 µM] | 62.4%
CCOc1ccccc1N1CCN(Cc2ccc(OC)c(OC)c2OC)CC1 | ? | -4.3 | -2.3 | 3.98µM* | ? | ?
